Records with an inconclusive call do not appear. The source made the active and inactive calls. Unless noted, calls come from the whole dose curve; as a rule, active = well fitted curve in the direction sought with a large enough effect; inconclusive = small, poorly fitted or top-dose-only effect, or another doubt; inactive = no such curve, though single readings can be large; an effect the other way counts as inactive or inconclusive.
Assays:
[1] = biological target: Beta-2 adrenergic receptor (Homo sapiens) (UniProt P07550); test: qHTS validation assay of beta-arrestin-biased ligands of beta2-adrenergic receptor (AID 485366); note: 0% is about no effect
Summary of the method: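 Screening used a titration range of up to 46 microM in a beta-arrestin recruitment Tango luciferase assay. Cells in 1% FBS medium were treated 18 hr at 37 degrees C, and luminescence was normalized to %Activity.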

[2] = biological target: Thioredoxin reductase 1, cytoplasmic (Rattus norvegicus) (UniProt O89049); test: qHTS Assay for Substrates of Mammalian Selenoprotein Thioredoxin Reductase 1 (TrxR1) (AID 488772);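 note: series mostly up to about 57 µM; 0% is about no effect; a drop in NADPH fluorescence below the no-compound background marks a TrxR1 substrate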
Summary of the method: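 In this dual-purpose format, potential substrates are identified from the first fluorescence read after selenite addition, not from the 8-minute delta. Rat enzyme is preincubated with NADPH and then with compound at ~22 deg C.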

[3] = biological target: Thioredoxin reductase 1, cytoplasmic (Rattus norvegicus) (UniProt O89049); test: qHTS Assay for Inhibitors of Mammalian Selenoprotein Thioredoxin Reductase 1 (TrxR1) (AID 488773);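 note: drop in NADPH fluorescence over an 8 min run after selenite addition; series mostly up to about 57 µM; % is set by controls: 0 for no effect and ±100 for the full control effect; nearly all actives have a fitted effect of over 40% in size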
Summary of the method: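 Inhibition is scored from the loss of NADPH fluorescence between first and last reads of an 8-min kinetic run. Selenite (400 uM) was the substrate, added after 15 min compound preincubation at room temperature.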

[4] = biological target: Flap endonuclease 1 (Homo sapiens) (UniProt P39748); test: qHTS Validation Assay for the Inhibitors of Human Flap endonuclease 1 (FEN1) (AID 488816); note: % is set by controls: 0 for no effect and ±100 for the full control effect
Summary of the method: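 Enzyme reagent 10 nM; cpds pinned; 15 min RT preinc.; substrate 50 nM final; reads t=0 and 15 min; no-enzyme buffer wells as neg. control; normalized data, 4-parameter Hill fit.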

[5] = biological target: M-phase phosphoprotein 8 (Homo sapiens) (UniProt Q99549); test: qHTS Validation Assay for Inhibitors for MPP8 Chromodomain Interactions with Methylated Histone Tails (AID 488949); note: top concentration of the series differs between compounds; % is set by controls: 0 for no effect and ±100 for the full control effect; nearly all actives have a fitted effect of over 55% in size
Summary of the method: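 MPP8 (50 nM) was pre-bound to 50 nM biotinylated H3(1-18)K9me3 peptide in PBS pH 7.4 with 0.01% Tween-20. Compounds were then added for 30 min at room temperature, and complex disruption was read by AlphaScreen with streptavidin donor and nickel-chelate acceptor beads.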

[6] = biological target: Chromobox protein homolog 1 (Homo sapiens) (UniProt P83916); test: qHTS Validation Assay for Inhibitors of HP1-beta Chromodomain Interactions with Methylated Histone Tails (AID 488953);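 note: loss of AlphaScreen luminescence from HP1-beta binding biotinylated H3K9me3 peptide; series mostly up to about 110 µM; % is set by controls: 0 for no effect and ±100 for the full control effect; nearly all actives have a fitted effect of over 50% in size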
Summary of the method: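 Disruption of preformed HP1-beta:H3K9me3 peptide complexes (both 50 nM, PBS pH 7.4 with 0.01% Tween-20) is measured by AlphaScreen after 30 min compound exposure at room temperature, using streptavidin donor and nickel chelate acceptor beads at 10 ug/mL final.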

[7] = biological target: Methanococcus maripaludis chaperonin (MmCpn) (UniProt Q6LX38); test: High-Throughput Screening for Modulators of Cytosolic Chaperonin Activity: MmCpn Primary Screen (AID 488978);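 note: 50 nM MmCpn enzyme hydrolysing 30 µM ATP at 37 °C; 0% is about no effect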
Summary of the method: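 MmCpn at 50 nM final was preincubated 5 min at RT with compound. ATP was then added at 30 uM final for 10 min at 37 C. ADP formed was detected by Transcreener HTRF (665/590 nm).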

[8] = biological target: Transient receptor potential cation channel subfamily V member 1 (Homo sapiens) (UniProt Q8NER1); test: HTS Assay for Compounds that Act as Enhancers of the Vanilloid Receptor 1 (AID 488979); note: 0% is about no effect
Summary of the method: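 TRPV1 cells loaded with Fluo-8 calcium dye; compound added and Ca2+ signal (ex 480/em 520 nm) followed 3 min, then capsaicin at EC20 added and read 2 more min to detect enhancement.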

[9] = biological target: Thyrotropin receptor (Homo sapiens) (UniProt P16473); test: qHTS Assay for Antagonists of the Thyroid Stimulating Hormone Receptor (AID 488980); note: series mostly up to about 58 µM; 0% is about no effect
Summary of the method: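 TSHR-transfected HEK293 cells (2000/well) in HEPES-buffered HBSS with 70 uM RO 20-1724 were stimulated with 4 nM TSH (EC80, final) in the presence of compound. cAMP was measured by HTRF competition after lysis and 30 min at RT.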

[10] = biological target: D(1A) dopamine receptor (Homo sapiens) (UniProt P21728); test: HTS Assay for Allosteric Agonists of the Human D1 Dopamine Receptor: Primary Screen for Agonists (AID 488981); note: 0% is about no effect
Summary of the method: (§1)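 Tetracycline-induced HEK293 Trex D1 cells with forced coupling to calcium, loaded with no-wash calcium dye; kinetic fluorescence read 180 s after compound addition for agonism, then a further 180 s after an EC20 dopamine challenge for potentiation.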

[11] = biological target: D(1A) dopamine receptor (Homo sapiens) (UniProt P21728); test: HTS Assay for Allosteric Agonists of the Human D1 Dopamine Receptor: Primary Screen for Potentiators (AID 488982); note: 0% is about no effect
Summary of the method: as §1

[12] = Validation screen for small molecules that induce genotoxicity in human embryonic kidney (HEK293T) cells expressing luciferase-tagged ELG1 (AID 493106); note: 0% is about no effect
Summary of the method: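 Cells were dispensed at 2,000 per well, then 23 nL compound or DMSO was pinned in. After 16 hr at 37 °C and 5% CO2, ONE-Glo reagent was added. Luciferase activity was measured following 30 min at room temperature.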

[13] = biological target: Thyrotropin-releasing hormone receptor (Homo sapiens) (UniProt P34981); test: qHTS for Small Molecule Agonists and Allosteric Enhancers of Human TRH Receptor: Validation Screen for Agonists (AID 493127;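 active = calcium activation more than 3 SD above the typical response in the agonist read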;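 note: intracellular calcium rise by fluo-8 fluorescence before TRH EC20 addition; 0% is about no effect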); details: TRH receptor agonist cell assay; at 2 µM; stronger effect = higher value
Summary of the method: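 Compounds are added by online pintool to dye-loaded TRHR cells while fluorescence is recorded every second. A rise in calcium signal during the agonist read marks activation; a later 10 nM TRH addition (EC20) serves the separate enhancer mode.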

[14] = Nrf2 qHTS screen for inhibitors: Validation (AID 493153; active = well fitted inhibition curve with a large enough effect in the main read-out, with a control signal flat, not every such curve was filed as active); details: viability change: measured here: cytotoxicity max response
Summary of the method: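 A549 ARE_Fluc, 5% FBS OPTI-MEM; cpd titration, 18-24 h, 37°C/5% CO2. Read 1: CellTiter-Fluor (Ex 405/Em 525), cytotox. Read 2: luciferase lum, Nrf2 activity.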

[15] = qHTS for Inhibitors of Cell Surface uPA Generation: Validation Assay (AID 493164);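 note: RAW 264.7 macrophage cells exposed to compound for 18 h; 0% is about no effect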
Summary of the method: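 ATP-Lite luminescence read-out: ATP remains high when uPA activity-dependent LF translocation into the cytoplasm is blocked. RAW 264.7 cells, 18 h compound exposure at 37 C; 7-point titration, 2.45 nM to 38.3 uM final.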

[16] = biological target: Galactokinase (Homo sapiens) (UniProt P51570); test: qHTS Validation Assay for Inhibitors of Human Galactokinase (GALK) (AID 493189); note: 0% is about no effect
Summary of the method: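 GALK (5 nM) with 35 uM ATP and 100 uM galactose in HEPES pH 8.0 with MgCl2, NaCl, DTT and BSA. Reaction ran 1 h at room temperature. Residual ATP read by Kinase-Glo Plus luminescence.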

[17] = biological target: ATP-dependent 6-phosphofructokinase (Trypanosoma brucei brucei) (UniProt O15648); test: qHTS Validation Assay to Find Inhibitors of T. brucei phosphofructokinase (AID 485368)
Summary of the method: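 PFK-generated ADP was measured after 45 min at room temperature using ADP-Glo. The reaction contained 0.5 mM F6P and 0.1 mM ATP.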

[18] = Quantitative high throughput screen for delayed death inhibitors of the malarial parasite plastid, 96 hour incubation (AID 488745);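 note: luciferase-expressing P. falciparum in erythrocytes at 2% hematocrit and 0.1% parasitemia; series mostly up to about 29 µM; % is set by controls: 0 for no effect and ±100 for the full control effect; nearly all actives have a fitted effect of over 70% in size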
Summary of the method: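 Readout is firefly luciferase luminescence from an integrated reporter in P. falciparum; lower signal marks inhibited growth. Cultures at 2% hematocrit and 0.1% parasitemia were treated with compound across two generations (96 h, 37 C, 5% CO2).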

[19] = Quantitative high throughput screen for delayed death inhibitors of the malarial parasite plastid, 48 hour incubation (AID 488752); note: % is set by controls: 0 for no effect and ±100 for the full control effect; nearly all actives have a fitted effect of over 65% in size
Summary of the method: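 First, compound was pinned into RPMI 1640 medium containing 0.5% Albumax. Next, reporter-parasite-infected erythrocytes were added to 2% hematocrit and 0.1% parasitemia. After 48 h at 37 C under 5% CO2, luciferase detection reagent was added and luminescence read.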

[20] = biological target: ATP-dependent 6-phosphofructokinase (Trypanosoma brucei brucei) (UniProt O15648); test: qHTS Assay to Find Inhibitors of T. brucei phosphofructokinase: hit validation (AID 492961);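 note: luminescence reports ADP formed as PFK phosphorylates fructose-6-phosphate with ATP; series mostly up to about 51 µM; % is set by controls: 0 for no effect and ±100 for the full control effect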
Summary of the method: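 Compounds titrated; %activity normalized to 0x and 1x enzyme controls, curve-fitted. Readout: ADP-Glo luminescence after 45 min room-temperature reaction of 1.25 nM PFK, 0.1 mM ATP, 0.5 mM F6P, pH 8.0.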

Sequence of D(1A) dopamine receptor (Homo sapiens) (P21728 whole entry, looked up): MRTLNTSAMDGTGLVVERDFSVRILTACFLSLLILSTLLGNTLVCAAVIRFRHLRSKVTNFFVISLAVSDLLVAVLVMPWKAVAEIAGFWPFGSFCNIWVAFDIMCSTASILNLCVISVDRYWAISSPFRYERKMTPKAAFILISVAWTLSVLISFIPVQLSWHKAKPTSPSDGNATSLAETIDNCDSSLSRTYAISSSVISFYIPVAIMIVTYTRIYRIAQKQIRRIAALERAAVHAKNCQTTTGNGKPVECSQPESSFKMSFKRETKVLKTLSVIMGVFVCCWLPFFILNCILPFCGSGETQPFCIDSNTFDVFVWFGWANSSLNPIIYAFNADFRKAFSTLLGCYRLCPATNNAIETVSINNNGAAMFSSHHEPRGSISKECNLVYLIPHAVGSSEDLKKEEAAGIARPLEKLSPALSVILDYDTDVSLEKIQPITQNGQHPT
Sequence of Thioredoxin reductase 1, cytoplasmic (Rattus norvegicus) (O89049 whole entry, looked up): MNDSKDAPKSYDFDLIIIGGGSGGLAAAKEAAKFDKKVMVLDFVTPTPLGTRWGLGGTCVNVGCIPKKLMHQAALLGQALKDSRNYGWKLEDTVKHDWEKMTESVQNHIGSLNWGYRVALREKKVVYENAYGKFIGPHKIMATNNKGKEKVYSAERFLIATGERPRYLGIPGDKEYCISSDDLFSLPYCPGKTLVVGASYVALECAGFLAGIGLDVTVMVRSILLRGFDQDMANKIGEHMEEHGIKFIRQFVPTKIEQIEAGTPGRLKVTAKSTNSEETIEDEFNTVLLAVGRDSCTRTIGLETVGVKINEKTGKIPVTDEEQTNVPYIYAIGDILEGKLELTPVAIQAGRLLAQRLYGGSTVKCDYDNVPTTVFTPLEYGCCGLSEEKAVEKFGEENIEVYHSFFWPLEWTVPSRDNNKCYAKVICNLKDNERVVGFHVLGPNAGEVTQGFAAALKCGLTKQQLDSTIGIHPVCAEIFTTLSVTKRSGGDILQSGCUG
Sequence of Chromobox protein homolog 1 (Homo sapiens) (P83916 whole entry, looked up): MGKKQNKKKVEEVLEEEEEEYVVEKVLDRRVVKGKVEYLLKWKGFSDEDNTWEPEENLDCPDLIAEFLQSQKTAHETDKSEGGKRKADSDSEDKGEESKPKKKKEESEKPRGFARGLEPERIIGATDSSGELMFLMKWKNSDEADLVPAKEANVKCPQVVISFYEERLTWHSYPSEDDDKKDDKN
Sequence of Beta-2 adrenergic receptor (Homo sapiens) (P07550 whole entry, looked up): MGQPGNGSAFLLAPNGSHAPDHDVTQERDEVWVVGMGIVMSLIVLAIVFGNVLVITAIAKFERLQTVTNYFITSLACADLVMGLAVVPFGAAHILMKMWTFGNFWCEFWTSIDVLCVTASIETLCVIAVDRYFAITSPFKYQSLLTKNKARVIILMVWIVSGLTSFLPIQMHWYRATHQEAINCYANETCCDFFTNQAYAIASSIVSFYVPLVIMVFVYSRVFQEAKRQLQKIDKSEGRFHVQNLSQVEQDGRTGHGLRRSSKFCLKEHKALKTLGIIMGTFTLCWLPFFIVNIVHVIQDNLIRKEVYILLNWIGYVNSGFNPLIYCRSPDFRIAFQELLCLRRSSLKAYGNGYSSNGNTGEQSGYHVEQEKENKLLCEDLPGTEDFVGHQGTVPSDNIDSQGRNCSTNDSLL
Sequence of M-phase phosphoprotein 8 (Homo sapiens) (Q99549 whole entry, looked up): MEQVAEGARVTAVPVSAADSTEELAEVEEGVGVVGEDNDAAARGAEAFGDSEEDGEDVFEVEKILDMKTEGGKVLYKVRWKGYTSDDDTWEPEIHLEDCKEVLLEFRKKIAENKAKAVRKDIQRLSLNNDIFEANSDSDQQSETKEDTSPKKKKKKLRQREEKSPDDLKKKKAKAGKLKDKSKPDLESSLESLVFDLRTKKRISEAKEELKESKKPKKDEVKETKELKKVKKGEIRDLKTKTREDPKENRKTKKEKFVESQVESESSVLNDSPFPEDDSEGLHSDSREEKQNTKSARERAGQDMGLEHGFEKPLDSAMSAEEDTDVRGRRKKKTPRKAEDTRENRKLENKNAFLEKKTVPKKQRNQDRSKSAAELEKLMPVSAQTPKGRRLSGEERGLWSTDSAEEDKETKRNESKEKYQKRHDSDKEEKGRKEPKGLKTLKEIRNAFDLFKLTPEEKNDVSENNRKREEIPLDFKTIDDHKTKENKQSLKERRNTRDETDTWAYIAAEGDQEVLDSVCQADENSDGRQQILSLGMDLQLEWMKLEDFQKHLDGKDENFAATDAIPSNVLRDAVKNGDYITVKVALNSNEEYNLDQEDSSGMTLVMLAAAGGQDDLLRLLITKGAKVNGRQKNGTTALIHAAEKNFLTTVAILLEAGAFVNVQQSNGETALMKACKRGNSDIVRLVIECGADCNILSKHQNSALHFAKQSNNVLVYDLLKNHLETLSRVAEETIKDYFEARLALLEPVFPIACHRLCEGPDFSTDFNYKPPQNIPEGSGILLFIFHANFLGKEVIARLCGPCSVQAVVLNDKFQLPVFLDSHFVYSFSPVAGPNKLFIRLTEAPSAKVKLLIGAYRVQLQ
Sequence of Thyrotropin receptor (Homo sapiens) (P16473 whole entry, looked up): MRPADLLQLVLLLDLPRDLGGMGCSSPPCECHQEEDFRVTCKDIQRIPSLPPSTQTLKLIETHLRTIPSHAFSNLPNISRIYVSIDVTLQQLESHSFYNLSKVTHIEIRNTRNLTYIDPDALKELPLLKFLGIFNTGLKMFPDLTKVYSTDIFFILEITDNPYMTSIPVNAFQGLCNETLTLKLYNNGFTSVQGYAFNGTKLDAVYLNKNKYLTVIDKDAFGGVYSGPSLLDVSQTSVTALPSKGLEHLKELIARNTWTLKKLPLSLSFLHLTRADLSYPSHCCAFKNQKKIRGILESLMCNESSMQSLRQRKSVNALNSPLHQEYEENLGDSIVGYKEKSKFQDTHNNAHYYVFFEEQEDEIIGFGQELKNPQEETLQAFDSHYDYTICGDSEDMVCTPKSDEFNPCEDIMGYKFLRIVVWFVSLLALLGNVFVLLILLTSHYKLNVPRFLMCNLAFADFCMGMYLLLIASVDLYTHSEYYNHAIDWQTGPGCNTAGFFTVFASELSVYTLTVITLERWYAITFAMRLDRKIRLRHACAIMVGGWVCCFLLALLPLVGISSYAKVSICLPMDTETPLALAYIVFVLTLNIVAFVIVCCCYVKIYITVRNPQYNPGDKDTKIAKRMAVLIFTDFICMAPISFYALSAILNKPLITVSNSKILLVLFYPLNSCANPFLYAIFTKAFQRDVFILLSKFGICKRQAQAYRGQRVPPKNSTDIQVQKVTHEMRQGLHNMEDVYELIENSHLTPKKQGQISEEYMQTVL
Sequence of Methanococcus maripaludis chaperonin (MmCpn) (Q6LX38 1-543): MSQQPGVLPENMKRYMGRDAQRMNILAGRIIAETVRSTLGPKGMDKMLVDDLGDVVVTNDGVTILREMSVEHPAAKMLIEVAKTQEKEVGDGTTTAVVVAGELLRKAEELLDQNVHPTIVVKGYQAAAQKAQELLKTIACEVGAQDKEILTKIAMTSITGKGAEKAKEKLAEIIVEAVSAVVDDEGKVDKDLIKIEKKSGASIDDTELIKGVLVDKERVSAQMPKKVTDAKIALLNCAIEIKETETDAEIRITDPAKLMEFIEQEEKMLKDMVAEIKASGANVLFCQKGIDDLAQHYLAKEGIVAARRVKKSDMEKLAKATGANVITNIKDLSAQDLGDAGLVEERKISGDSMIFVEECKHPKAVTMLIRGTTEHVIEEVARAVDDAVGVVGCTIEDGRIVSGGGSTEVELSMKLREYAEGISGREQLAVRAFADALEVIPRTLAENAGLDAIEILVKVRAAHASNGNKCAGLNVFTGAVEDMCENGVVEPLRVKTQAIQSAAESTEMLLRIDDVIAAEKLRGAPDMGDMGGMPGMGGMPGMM
Sequence of Thyrotropin-releasing hormone receptor (Homo sapiens) (P34981 whole entry, looked up): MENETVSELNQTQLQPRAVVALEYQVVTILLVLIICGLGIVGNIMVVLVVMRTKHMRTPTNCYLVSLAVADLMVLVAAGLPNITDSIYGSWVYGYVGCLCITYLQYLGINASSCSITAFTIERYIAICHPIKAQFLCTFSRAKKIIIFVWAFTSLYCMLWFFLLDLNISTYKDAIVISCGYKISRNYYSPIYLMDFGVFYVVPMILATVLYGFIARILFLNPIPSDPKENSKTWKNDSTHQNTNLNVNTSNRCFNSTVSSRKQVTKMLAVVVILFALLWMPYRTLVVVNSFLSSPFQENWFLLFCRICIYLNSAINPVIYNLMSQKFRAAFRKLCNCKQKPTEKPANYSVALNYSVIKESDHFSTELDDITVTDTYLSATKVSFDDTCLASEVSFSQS
Sequence of Transient receptor potential cation channel subfamily V member 1 (Homo sapiens) (Q8NER1 whole entry, looked up): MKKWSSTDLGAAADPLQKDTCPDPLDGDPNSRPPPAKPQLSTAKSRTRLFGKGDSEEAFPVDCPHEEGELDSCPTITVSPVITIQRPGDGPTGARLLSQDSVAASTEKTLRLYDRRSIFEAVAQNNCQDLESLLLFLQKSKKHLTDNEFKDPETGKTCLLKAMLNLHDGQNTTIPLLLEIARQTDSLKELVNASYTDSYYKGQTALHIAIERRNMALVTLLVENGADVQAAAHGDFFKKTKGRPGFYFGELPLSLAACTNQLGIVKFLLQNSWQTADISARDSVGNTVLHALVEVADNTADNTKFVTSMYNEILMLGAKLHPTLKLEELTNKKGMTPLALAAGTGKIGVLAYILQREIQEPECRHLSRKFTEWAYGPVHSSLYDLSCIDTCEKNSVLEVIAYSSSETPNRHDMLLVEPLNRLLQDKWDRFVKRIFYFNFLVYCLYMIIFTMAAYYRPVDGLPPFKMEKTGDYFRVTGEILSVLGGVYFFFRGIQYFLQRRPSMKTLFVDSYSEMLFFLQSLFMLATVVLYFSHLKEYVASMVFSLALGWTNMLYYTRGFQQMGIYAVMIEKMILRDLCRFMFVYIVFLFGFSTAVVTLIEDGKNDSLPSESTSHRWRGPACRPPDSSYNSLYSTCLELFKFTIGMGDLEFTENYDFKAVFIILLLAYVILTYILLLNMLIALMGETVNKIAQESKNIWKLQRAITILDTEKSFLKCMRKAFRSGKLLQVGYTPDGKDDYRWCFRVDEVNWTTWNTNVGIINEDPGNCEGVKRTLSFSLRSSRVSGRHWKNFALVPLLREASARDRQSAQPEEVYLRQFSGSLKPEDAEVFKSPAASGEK

CN1C2CCC1CC(OC(=O)c1c[nH]c3ccccc13)C2 (centres undefined)
-7.62%: viability change [14]
inactive: outcome [1] | outcome [2] | outcome [3] | outcome [4] | Potency [5] | Potency [6] | outcome [7] | outcome [8] | outcome [9] | Potency [10] | outcome [11] | outcome [12] | activation [13] 0.812% | outcome [14] | outcome [15] | outcome [16]

O=C1CCC(c2ccc(-n3ccnc3)cc2)=NN1
9.43%: viability change [14]
inactive: outcome [1] | Potency [17] | Potency [18] | Potency [19] | outcome [2] | outcome [3] | outcome [4] | Potency [5] | outcome [7] | outcome [8] | outcome [9] | Potency [10] | outcome [11] | outcome [20] | outcome [12] | activation [13] 0.188% | outcome [14] | outcome [15] | outcome [16]

CCOc1ccc(NC(=O)CC(C)O)cc1 (centres undefined)
inactive: outcome [20]

C[C@@H](CN(C)C)CN1c2ccccc2Sc2ccccc21
inactive: outcome [20]

Cc1ncc(CSSCc2cnc(C)c(O)c2CO)c(CO)c1O
inactive: outcome [20]

CC(C)COC(=O)OCN1C(=O)CN(CCN2CC(=O)N(COC(=O)OCC(C)C)C(=O)C2)CC1=O
inactive: outcome [1] | Potency [18] | Potency [19] | outcome [2] | outcome [3] | outcome [4] | Potency [6] | outcome [7] | outcome [8] | outcome [9] | Potency [10] | outcome [11] | outcome [20] | outcome [12] | activation [13] 0.75% | outcome [14] | outcome [15] | outcome [16]
-6.78%: viability change [14]

N[C@H](CO)C(=O)O
0.276%: viability change [14]
inactive: outcome [1] | Potency [17] | Potency [18] | Potency [19] | outcome [2] | outcome [3] | outcome [4] | Potency [5] | Potency [6] | outcome [7] | outcome [8] | outcome [9] | Potency [10] | outcome [11] | outcome [12] | activation [13] 0.688% | outcome [14] | outcome [15] | outcome [16]

CC(=O)O[C@H]1C[C@@H]2CC[C@@H]3[C@H](CC[C@@]4(C)[C@H]3C[C@H]([N+]3(C)CCCCC3)[C@@H]4OC(C)=O)[C@@]2(C)C[C@@H]1[N+]1(C)CCCCC1
inactive: outcome [1] | Potency [17] | outcome [2] | outcome [3] | outcome [4] | Potency [5] | Potency [6] | outcome [7] | Potency [10] | outcome [11] | outcome [12] | outcome [14] | outcome [15]
-0.593%: viability change [14]

CC[C@H](C)C(=O)O[C@H]1CCC=C2C=C[C@H](C)[C@H](CC[C@@H]3C[C@@H](O)CC(=O)O3)[C@H]21
-16.9%: viability change [14]
inactive: outcome [1] | Potency [17] | outcome [2] | outcome [3] | outcome [4] | Potency [5] | Potency [6] | outcome [7] | Potency [10] | outcome [14] | outcome [15]

C[C@H]1[C@H](NC(=O)/C(=N/OC(C)(C)C(=O)O)c2csc(N)n2)C(=O)N1S(=O)(=O)O (stereo in doubt)
inactive: outcome [20]

COc1cc(-c2ccc(=O)[nH]n2)ccc1OC(F)F
inactive: Potency [18] | Potency [19] | Potency [5] | outcome [8] | outcome [9] | outcome [20] | activation [13] -0.438% | outcome [16]

From PubChem BioAssay (NCATS)
